This is an account of results in PubChem BioAssay.

The source made the active and inactive calls.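 Rule for the calls, unless noted: active = inhibition above 20% together with a positive visual image hit; inconclusive = visual image hit but inhibition not above 20%; inactive = no visual image hit.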

Assay [1] in a line: inhibitors of TNFa-induced NFkB p65 translocation, primary screen, imaging, HUVEC, MLSMR starter and 10KST1 sets (AID 438).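 For inhibition: signal is the nuclear over cytoplasmic p65 intensity ratio per well.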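 Note: compound added about 3h40 before a 20 min TNFalpha stimulation.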 The conditions noted are these: HUVEC TNFa-induced p65 nuclear translocation; cell count: measured here: nuclei count (cytotoxicity indicator), at 2.08 µM; inhibition: at 2 µM, stronger effect = higher value, 0% TNFa-plus-vehicle, 100% no-TNFa wells.
Assay [2] in a line: inhibitors of mutant huntingtin aggregation, primary screen, imaging, exon1htt(103Q)mCFP cells, high-content imaging (AID 483;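 active = visual image review flags a hit and inhibition of aggregation exceeds 20%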;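 note: compound exposure lasted 3 days before fixation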;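 for nuclei count: percent of the per-plate median nuclei count of sample wells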). The following applies: exon1htt(103Q)mCFP cell line, aggregate imaging, at 2 µM; inhibition of aggregation: stronger effect = higher value; nuclei count: measured here: cell count, toxicity.
The nature of assay [3]: inhibitors of E-selectin induction by TNFa, primary screen, imaging, HUVEC, immunofluorescence, MLSMR starter and 10KST1 sets (AID 487;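 active = visually confirmed hit in the image check and inhibition above 20%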;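 for inhibition: signal is fraction of cell area covered by stained E-selectin grains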;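 for nuclei count: 100% = median nuclei count of all wells on the same plate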). The following applies: HUVEC TNFalpha-induced E-selectin immunofluorescence imaging, at 2 µM; inhibition: stronger effect = higher value; nuclei count: measured here: cell number, toxicity.
Assay [4] concerns the target Voltage-gated potassium channel subunit beta-2 (Rattus norvegicus) (UniProt P62483). Put plainly: KvBeta enzyme negative modulators, primary screen, biochemical, NADPH fluorescence (AID 622;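 active = fluorescence slope higher than the sample average by over 3 SD, cut at about -0.22 in these data, passing the limit was not always enough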;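 note: slope of raw intensity against log time taken from 70 to 1610 s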). The following applies: recombinant KvBeta, 4-cyanobenzaldehyde reduction, at 10 µM, stronger effect = higher value.
The target is the same in assay [5]. Put plainly: KvBeta positive modulators, primary screen, biochemical, NADPH fluorescence (AID 623;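 active = NADPH fluorescence slope more negative than the mean of all samples by about 3 SD, 99.7% confidence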;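 note: fluorescence intensity change per second fitted from 20 to 320 s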). The following applies: Recombinant KvBeta, NADPH fluorescence decrease slope, 10 min; at 10 µM; stronger effect = lower value.
Assay [6] concerns the target Alpha-2C adrenergic receptor (Homo sapiens) (UniProt P18825). Put plainly: modulators of alpha2C/GIRK thallium flux, primary screen, cell-based, HEK293 alpha2C/GIRK1/2 (AID 624;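 active = fluorescence slope after compound addition differing from the mean of all screened samples at 99.7% confidence, in either direction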;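 note: slope of fluorescence ratio to pre-addition baseline per second over 15 to 24 s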). The following applies: thallium flux BTC fluorescence, at 10 µM, actives lie on both sides.
Assay [7] in a line: inhibitors of Sendai virus-induced IRF3 signaling, primary screen, TLR/RLR signaling modifier project, cell-based, Sendai virus stimulus, luciferase, 10K MLSCN set (AID 602276;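 active = inhibition at or above 50% at 10 µM; inactive = inhibition below 50%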;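 note: firefly luciferase from ISG56 promoter only with Renilla not read in this screen; 0% = Sendai virus plus DMSO and 100% = medium plus DMSO without virus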). The following applies: HEK293 RL24 IRF3 luciferase reporter, at 10 µM, stronger effect = higher value. In general terms: A reporter such as luciferase makes a cellular process visible.
A short description of assay [8]: inhibitors of poly I:C-induced TLR3 signaling, primary screen, cell-based, poly I:C stimulus, luciferase, 10K MLSCN set (AID 602277;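 active = inhibition of the reporter signal at or above 50%; inactive = inhibition below 50%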). The following applies: HEK293-TLR3 RL24 IRF3 luciferase reporter, at 10 µM, stronger effect = higher value.

As usually defined, the inhibition is the change of the read-out against control, counted positive when it falls.

Chain of Alpha-2C adrenergic receptor (Homo sapiens) (P18825 whole entry, looked up): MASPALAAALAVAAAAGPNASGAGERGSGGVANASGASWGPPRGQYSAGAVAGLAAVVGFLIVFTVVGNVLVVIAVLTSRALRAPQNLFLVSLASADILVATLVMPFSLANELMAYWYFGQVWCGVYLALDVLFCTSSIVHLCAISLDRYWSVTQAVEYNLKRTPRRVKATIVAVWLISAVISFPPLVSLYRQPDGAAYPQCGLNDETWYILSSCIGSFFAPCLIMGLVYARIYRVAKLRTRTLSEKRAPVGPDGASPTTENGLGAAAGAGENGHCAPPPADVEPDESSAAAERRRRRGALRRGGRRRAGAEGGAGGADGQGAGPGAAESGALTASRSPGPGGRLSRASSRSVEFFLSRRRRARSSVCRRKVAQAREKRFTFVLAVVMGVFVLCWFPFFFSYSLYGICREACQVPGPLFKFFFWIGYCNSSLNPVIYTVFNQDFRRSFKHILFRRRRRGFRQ
Chain of Voltage-gated potassium channel subunit beta-2 (Rattus norvegicus) (P62483 whole entry, looked up): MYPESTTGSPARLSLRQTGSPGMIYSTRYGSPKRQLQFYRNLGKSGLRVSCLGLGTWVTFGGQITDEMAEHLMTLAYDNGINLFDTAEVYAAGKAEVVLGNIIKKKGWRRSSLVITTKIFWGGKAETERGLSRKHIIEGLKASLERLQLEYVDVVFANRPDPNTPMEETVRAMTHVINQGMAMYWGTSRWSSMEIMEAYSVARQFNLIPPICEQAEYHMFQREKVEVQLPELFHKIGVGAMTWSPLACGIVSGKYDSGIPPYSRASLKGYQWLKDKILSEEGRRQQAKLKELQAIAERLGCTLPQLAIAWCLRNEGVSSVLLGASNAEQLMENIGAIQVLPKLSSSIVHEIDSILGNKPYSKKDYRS

`CC(=O)c1cccc(NC(=O)CCNS(=O)(=O)c2cccc3nsnc23)c1`: in assay [1], the cell count was found to be 439. In addition, the inhibition in assay [1] was -3.5% (inactive); in assay [3] it was -46.7% (inactive); in assay [7], 11.2% (inactive); in assay [8], 17.2% (inactive). Moreover, the inhibition of aggregation in assay [2] was -17.6% (inactive). Also, the results for the nuclei count in assay [2] and in assay [3] were 104% and 107%, respectively. Besides, the fluorescence slope in assay [4] is -0.539 (inactive). The NADPH fluorescence slope in assay [5] was -3e-05 (inactive). The slope in assay [6] was 0.00543 (inactive).
In the case of `Clc1ccc(OCCCn2cncn2)cc1Cl`, the cell count in assay [1] is 432. Besides, the inhibition was 3.4% (inactive) in assay [1], 7.8% (inactive) in assay [3], 10.6% (inactive) in assay [7] and -19.6% (inactive) in assay [8]. Further, the inhibition of aggregation in assay [2] is 21.2% (inactive). Also, the values for the nuclei count in assay [2] and in assay [3] were 99.2% and 94.7%, respectively. Besides, the fluorescence slope in assay [4] was -0.523 (inactive). Moreover, the NADPH fluorescence slope in assay [5] was 5.3e-06 (inactive). Besides, the slope in assay [6] is 0.00702 (inactive).
For `Cc1ccc2nc3c(cc(C(=O)NCC4CCCO4)n3C)c(=O)n2c1` (stereo not drawn), the cell count in assay [1] is 405. Also, the inhibition was 9.7% (inactive) in assay [1], -25.5% (inactive) in assay [3], -21.8% (inactive) in assay [7] and -39.8% (inactive) in assay [8]. Also, in assay [2], the inhibition of aggregation is 2.7% (inactive). Further, the nuclei count is 111% in assay [2] and 114% in assay [3]. Besides, the fluorescence slope in assay [4] is -0.0813 (active). For the same molecule, in assay [5], the NADPH fluorescence slope was -3.2e-06 (inactive). Moreover, the slope in assay [6] is 0.00481 (inactive).
With `O=C(O)C1CCCN1c1ncnc2c1oc1ccccc12` (stereo not drawn), the cell count in assay [1] was 626. For the same molecule, the inhibition in assay [1] is -4.4% (inactive); in assay [3], 22.9% (inactive); in assay [7], 5.71% (inactive); in assay [8], 5.35% (inactive). In addition, in assay [2], the inhibition of aggregation was 11.5% (inactive). Besides, the nuclei count is 101% in assay [2] and 96.9% in assay [3]. Also, in assay [4], the fluorescence slope was -0.503 (inactive). Also, the NADPH fluorescence slope in assay [5] was -1.8e-05 (inactive). Further, the slope in assay [6] was 0.00455 (inactive).
`O=c1cc(C(F)F)oc2c1ccc1ccccc12`: the cell count in assay [1] is 398. Further, the inhibition in assay [1] was -4% (inactive); in assay [3], -244% (inactive); in assay [7], 9.69% (inactive); in assay [8], 19.9% (inactive). The inhibition of aggregation in assay [2] is 14.2% (inactive). Besides, the nuclei count in assay [2] turned out to be 94%; in assay [3], 99.4%. Moreover, in assay [4], the fluorescence slope is -0.349 (inactive). Further, in assay [5], the NADPH fluorescence slope was -1.6e-05 (inactive). Besides, the slope in assay [6] was 0.00247 (inactive).
For the molecule `CC(C)c1ccc(CNc2ccc(N3CCOCC3)cc2)cc1`, the cell count in assay [1] was determined as 700. The inhibition in assay [1] was -11.3% (inactive); in assay [3], -54.6% (inactive); in assay [7], -21.7% (inactive); in assay [8], -43.5% (inactive). Besides, the inhibition of aggregation in assay [2] was -26.2% (inactive). In addition, the nuclei count was 117% in assay [2] and 119% in assay [3]. The fluorescence slope in assay [4] is -0.316 (inactive). The NADPH fluorescence slope in assay [5] was -4.8e-05 (inactive). Moreover, the slope in assay [6] is 0.00466 (inactive).
`O=C(NCc1ccco1)c1cccc(-c2nnc(-c3ccccc3)o2)c1`: the cell count in assay [1] amounted to 320. Also, the inhibition is -6% (inactive) in assay [1], -78.1% (inactive) in assay [3], 18.5% (inactive) in assay [7] and -23.1% (inactive) in assay [8]. Moreover, the inhibition of aggregation in assay [2] is 5.1% (inactive). The nuclei count is 122% in assay [2] and 124% in assay [3]. Moreover, in assay [4], the fluorescence slope is -0.422 (inactive). The NADPH fluorescence slope in assay [5] was -6.2e-05 (inactive). For the same molecule, the slope in assay [6] was 0.00529 (inactive).
As for `O=C(NCc1ccccc1)C1CCCN(S(=O)(=O)c2cccnc2)C1` (stereo not drawn), the cell count in assay [1] came out at 230. The inhibition in assay [1] was -0.7% (inactive); in assay [3], -59.6% (inactive); in assay [7], 5.96% (inactive); in assay [8], 11% (inactive). In addition, the inhibition of aggregation in assay [2] is 0.8% (inactive). In addition, the figures for the nuclei count in assay [2] and in assay [3] were 92.5% and 98.3%, respectively. Further, in assay [4], the fluorescence slope was -0.549 (inactive). For the same molecule, in assay [5], the NADPH fluorescence slope was -1.4e-05 (inactive). Besides, the slope in assay [6] was 0.0054 (inactive).
For the molecule `COc1cccc(NC(=O)N2CCC(N3CCCCC3)CC2)c1`, the cell count in assay [1] stood at 369. Besides, the inhibition in assay [1] was 5.2% (inactive); in assay [3], -124% (inactive); in assay [7], 15.9% (inactive); in assay [8], 26.1% (inactive). Besides, the inhibition of aggregation in assay [2] is 7.2% (inactive). Besides, the nuclei count in assay [2] stood at 105%; in assay [3] it was 119%. In addition, in assay [4], the fluorescence slope was -0.582 (inactive). In assay [5], the NADPH fluorescence slope was 2.5e-05 (inactive). In assay [6], the slope was 0.00728 (inactive).
Take `Cc1cc(NS(=O)(=O)c2ccc(NC(=O)COc3ccc(Cl)cc3)cc2)no1`: the cell count in assay [1] was determined as 361. The inhibition in assay [1] was 0.4% (inactive); in assay [3], -54.3% (inactive); in assay [7], 13% (inactive); in assay [8], 19.8% (inactive). For the same molecule, in assay [2], the inhibition of aggregation is -9.7% (inactive). Also, the nuclei count turned out to be 118% in assay [2] and 122% in assay [3]. Besides, in assay [4], the fluorescence slope was -0.292 (inactive). Besides, the NADPH fluorescence slope in assay [5] was -6.7e-05 (inactive). Also, the slope in assay [6] was 0.00576 (inactive).
On to `Cc1ccc(N(Cc2ccco2)C(=O)c2cccc(S(=O)(=O)N(C)C)c2)cc1`, for which, in assay [1], the cell count was found to be 357. Further, the inhibition is 2.1% (inactive) in assay [1], 66% (inactive) in assay [3], 0.154% (inactive) in assay [7] and 14.9% (inactive) in assay [8]. In assay [2], the inhibition of aggregation is 25.6% (inactive). In addition, the nuclei count was determined as 103% in assay [2] and 97.5% in assay [3]. Moreover, the fluorescence slope in assay [4] is -0.393 (inactive). Besides, the NADPH fluorescence slope in assay [5] was -4.3e-06 (inactive). The slope in assay [6] is 0.0037 (inactive).
As for `O=C(CCC(=O)N(c1cccc(F)c1)C(C(=O)NC1CCCC1)c1ccncc1)Nc1cccnc1` (stereo not drawn), in assay [1], the cell count is 465. The inhibition in assay [1] was 0.6% (inactive); in assay [3] it was -32.3% (inactive); in assay [7], 18.8% (inactive); in assay [8], 20.4% (inactive). Further, in assay [2], the inhibition of aggregation is -8.2% (inactive). Besides, the results for the nuclei count in assay [2] and in assay [3] were 70.3% and 108%, respectively. Also, the fluorescence slope in assay [4] is -0.5 (inactive). For the same molecule, in assay [5], the NADPH fluorescence slope is -3.7e-05 (inactive). The slope in assay [6] was 0.00449 (inactive).
Regarding `CCCCSc1nc(CCC)cc(=O)[nH]1`, the cell count in assay [1] turned out to be 383. The inhibition was -0.3% (inactive) in assay [1], 3.8% (inactive) in assay [3], 5.02% (inactive) in assay [7] and 2.79% (inactive) in assay [8]. The inhibition of aggregation in assay [2] was -4% (inactive). Also, the values for the nuclei count in assay [2] and in assay [3] were 98.2% and 116%, respectively. Moreover, the fluorescence slope in assay [4] was -0.34 (inactive). Moreover, the NADPH fluorescence slope in assay [5] is 5.5e-06 (inactive). The slope in assay [6] is 0.00636 (inactive).
